Data as given in the antibiotic and cytotoxicity screens of Wong et al. (2023).
The whole screen tested about 39,000 compounds, of which about 3,300 (8.5%) were called active. This excerpt belongs to a sample that is enriched for actives.

test system: HepG2; test: cytotoxicity call (relative viability < 0.9); conditions: 10 µM

Question: For `CCOC(=O)c1snc2c(=O)nc[nH]c12`, which cytotoxicity call is on record?
Answer: inactive

Question: For `C[C@@H]1CN([C@H](C)CO)S(=O)(=O)c2ccc(C#Cc3ccc(F)cc3)cc2O[C@H]1CN(C)C(=O)CN(C)C`, which cytotoxicity call is on record?
Answer: active

Question: Which cytotoxicity call does the source give for `COc1ccc(NC(=O)N[C@@H]2CC[C@H](CCNC(=O)CN3CCOCC3)O[C@@H]2CO)cc1` here?
Answer: inactive

Question: `CN(C)CC(=O)N1CC2(C1)[C@@H](c1ccccc1)[C@H](CO)N2S(C)(=O)=O` was tested. Which cytotoxicity call did it give?
Answer: inactive

Question: With `C[C@@H]1CN([C@@H](C)CO)C(=O)Cc2cc(NC(=O)Nc3ccc4c(c3)OCO4)ccc2O[C@@H]1CN(C)Cc1ccc(C(F)(F)F)cc1` as the compound, how does the cytotoxicity call read?
Answer: inactive

Question: How did the cytotoxicity call turn out when `COC(=O)c1c2oc(c1C(=O)OC)C(=O)N[C@H](Cc1ccccc1)Cn1cc(nn1)CNC(=O)[C@@H](Cc1ccccc1)NC(=O)N[C@@H](CO)CC2` was run?
Answer: inactive

Question: For `C[C@H](CO)N1C[C@H](C)[C@@H](CN(C)Cc2ccc(Oc3ccccc3)cc2)Oc2ccc(NS(=O)(=O)c3ccc(Cl)cc3)cc2CC1=O`, which cytotoxicity call is on record?
Answer: inactive

Question: For `Cc1ccc(S(=O)(=O)Nc2ccc3c(c2)CC(=O)N([C@H](C)CO)C[C@@H](C)[C@@H](CN(C)Cc2ccc(C(F)(F)F)cc2)O3)cc1`, which cytotoxicity call is on record?
Answer: active

Question: `CN(C)CCN(Cc1ccc(Cl)cc1)c1ccccn1.Cl` was tested. Which cytotoxicity call did it give?
Answer: inactive

Question: `O=C(NCCC1=CCCCC1)c1sc2ccccc2c1Cl` was tested. Which cytotoxicity call did it give?
Answer: inactive

Question: How did the cytotoxicity call turn out when `C[C@@H]1CN([C@@H](C)CO)C(=O)c2cc(NC(=O)Nc3ccc(C(F)(F)F)cc3)ccc2O[C@@H](C)CCCCO[C@@H]1CN(C)S(=O)(=O)c1cn(C)cn1` was run?
Answer: inactive

Question: With `Cc1ccc(S(=O)(=O)Nc2ccc3c(c2)C(=O)N([C@H](C)CO)C[C@@H](C)[C@@H](CN(C)C(=O)C2CCCCC2)OCCCC[C@@H](C)O3)cc1` as the compound, how does the cytotoxicity call read?
Answer: inactive

Question: How did the cytotoxicity call turn out when `COCC(=O)Nc1ccc2c(c1)[C@@H]1C[C@@H](CC(=O)N3CCOCC3)O[C@H](CO)[C@@H]1O2` was run?
Answer: inactive

Question: For `COc1ccc(S(=O)(=O)N[C@@H]2CC[C@@H](CC(=O)N3CCC(Cc4ccccc4)CC3)O[C@H]2CO)cc1`, which cytotoxicity call is on record?
Answer: inactive

Question: With `O=C(CCCCCNC(=O)OCc1ccc(CO[C@H]2C[C@@H](c3ccc(C(F)(F)F)cc3)C=C(C(=O)N3CCN(Cc4ccc5c(c4)OCO5)CC3)O2)cc1)NO` as the compound, how does the cytotoxicity call read?
Answer: inactive

Question: With `CC(=O)N1[C@H](CO)[C@@H](c2ccccc2)[C@@H]1CNC(=O)CN1CCOCC1` as the compound, how does the cytotoxicity call read?
Answer: inactive

Question: Which cytotoxicity call does the source give for `C[C@H]1CN([C@@H](C)CO)C(=O)c2cc(/C=C/c3ccccc3)cnc2O[C@@H]1CN(C)C(=O)c1cnccn1` here?
Answer: inactive

Question: `O=c1c(O)c(-c2ccc(O)cc2)oc2ccccc12` was tested. Which cytotoxicity call did it give?
Answer: active

Question: With `C[C@@H]1CN([C@H](C)CO)C(=O)c2cc(NC(=O)Nc3ccc(C(F)(F)F)cc3)ccc2O[C@@H](C)CCCCO[C@H]1CN(C)C(=O)Nc1ccc(C(F)(F)F)cc1` as the compound, how does the cytotoxicity call read?
Answer: active

Question: Which cytotoxicity call does the source give for `COc1ccc(S(=O)(=O)Nc2ccc3c(c2)C(=O)N([C@H](C)CO)C[C@@H](C)[C@H](CN(C)C(=O)Nc2cccc4ccccc24)OCCCC[C@@H](C)O3)cc1` here?
Answer: inactive

Question: Which cytotoxicity call does the source give for `C[C@H]1CN([C@@H](C)CO)S(=O)(=O)c2ccc(C#CC3(O)CCCC3)cc2O[C@@H]1CN(C)C(=O)Cc1ccccc1` here?
Answer: inactive

Question: `CC(=O)Oc1ccc(-c2cc(=O)c3c(OC(C)=O)cc(OC(C)=O)cc3o2)cc1` was tested. Which cytotoxicity call did it give?
Answer: inactive

Question: For `C[C@@H]1CCCCO[C@@H](CN(C)Cc2ccncc2)[C@@H](C)CN([C@H](C)CO)C(=O)c2cc(NS(C)(=O)=O)ccc2O1`, which cytotoxicity call is on record?
Answer: inactive

Question: `COc1ccc(S(=O)(=O)N(C)C[C@@H]2Oc3ccc(NS(=O)(=O)c4ccc(C)cc4)cc3C(=O)N([C@H](C)CO)C[C@H]2C)cc1` was tested. Which cytotoxicity call did it give?
Answer: inactive

Question: `C[Si](C)(C)O[Si](C)(C)O[Si](C)(C)C` was tested. Which cytotoxicity call did it give?
Answer: inactive

Question: Which cytotoxicity call does the source give for `C[C@@H]1CCCCO[C@H](CN(C)Cc2ccccc2)[C@H](C)CN([C@@H](C)CO)C(=O)c2cc(NS(=O)(=O)c3ccc(Cl)cc3)ccc2O1` here?
Answer: active

Question: For `O=C(C=Cc1ccccc1)c1ccc(O)cc1O`, which cytotoxicity call is on record?
Answer: inactive

Question: With `COc1ccc(S(=O)(=O)Nc2ccc3c(c2)C(=O)N([C@H](C)CO)C[C@@H](C)[C@@H](CN(C)Cc2ccc(Cl)c(Cl)c2)OCCCC[C@H](C)O3)cc1` as the compound, how does the cytotoxicity call read?
Answer: inactive

Question: For `COc1ccc(NC(=O)Nc2ccc3c(c2)C(=O)N([C@@H](C)CO)C[C@@H](C)[C@@H](CN(C)Cc2ccncc2)OCCCC[C@@H](C)O3)cc1`, which cytotoxicity call is on record?
Answer: inactive

Question: How did the cytotoxicity call turn out when `COc1ccc(CNS(=O)(=O)N(C)C)cc1` was run?
Answer: inactive

Question: Which cytotoxicity call does the source give for `O=C([C@H]1CCCCN1)N1CCCC1` here?
Answer: inactive

Question: Which cytotoxicity call does the source give for `COc1ccc(C(=O)Nc2cccc(CN3C(=O)[C@@]4(O[C@@H](CC(=O)N5Cc6ccccc6C[C@H]5CO)[C@H]([Si](C)(C)c5ccc(OC)cc5)[C@H]4C)c4ccccc43)c2)cc1` here?
Answer: active

Question: `CNC[C@@H]1OCCCC[C@@H](C)Oc2ccc(NS(=O)(=O)c3cn(C)cn3)cc2C(=O)N([C@H](C)CO)C[C@@H]1C` was tested. Which cytotoxicity call did it give?
Answer: inactive

Question: With `CCC(=O)OC1(C(=O)CCl)C(C)CC2C3CCC4=CC(=O)C=CC4(C)C3(F)C(O)CC21C` (stereo not given) as the compound, how does the cytotoxicity call read?
Answer: inactive

Question: How did the cytotoxicity call turn out when `Cc1noc(C)c1S(=O)(=O)Nc1ccc2c(c1)C(=O)N([C@H](C)CO)C[C@@H](C)[C@@H](CN(C)Cc1ccc(-c3ccccc3)cc1)O2` was run?
Answer: inactive

Question: How did the cytotoxicity call turn out when `C[C@H]1CN([C@@H](C)CO)C(=O)c2cc(NS(=O)(=O)c3ccc(Cl)cc3)ccc2O[C@@H]1CN(C)C(=O)Nc1ccc(C(F)(F)F)cc1` was run?
Answer: inactive

Question: For `CC(C)(C)c1cc(NC(=O)Nc2ccc(Oc3ccnc4nc(O)cnc34)cc2F)n(-c2ccccc2)n1`, which cytotoxicity call is on record?
Answer: inactive

Question: `CO[C@H]1CN(C)C(=O)c2cc(NC(=O)Nc3ccccc3)ccc2OC[C@H](C)N(C(=O)CN(C)C)C[C@H]1C` was tested. Which cytotoxicity call did it give?
Answer: inactive

Question: How did the cytotoxicity call turn out when `CO[C@@]1(C2=NCCN2)COc2ccccc2O1` was run?
Answer: inactive

Question: How did the cytotoxicity call turn out when `CC(C)(C(=O)O)c1ccc(C(O)CCCN2CCC(C(O)(c3ccccc3)c3ccccc3)CC2)cc1.Cl` (stereo not given) was run?
Answer: inactive

Question: With `CC(=O)N1CCC[C@H](C(=O)O)C1` as the compound, how does the cytotoxicity call read?
Answer: inactive

Question: For `O=c1nc[nH]c2ccccc12`, which cytotoxicity call is on record?
Answer: inactive

Question: For `C[C@@H]1CN([C@H](C)CO)S(=O)(=O)c2ccc(C#CC3CC3)cc2O[C@H]1CN(C)C(=O)Cc1ccncc1`, which cytotoxicity call is on record?
Answer: inactive

Question: With `COc1ccc(NC(=O)Nc2ccc3c(c2)C(=O)N([C@@H](C)CO)C[C@H](C)[C@H](CN(C)Cc2ccc(Cl)c(Cl)c2)OCCCC[C@@H](C)O3)cc1` as the compound, how does the cytotoxicity call read?
Answer: inactive

Question: `C[C@@H]1CN([C@@H](C)CO)C(=O)c2cc(Br)cnc2O[C@@H]1CN(C)S(=O)(=O)c1ccc(F)cc1` was tested. Which cytotoxicity call did it give?
Answer: inactive

Question: For `Cc1cc(C)c2nnc(SCC(=O)O)n2n1`, which cytotoxicity call is on record?
Answer: inactive

Question: With `Cn1cnc(S(=O)(=O)N[C@@H]2C=C[C@@H](CC(=O)Nc3ccccc3)O[C@@H]2CO)c1` as the compound, how does the cytotoxicity call read?
Answer: inactive

Question: With `COc1cccc(OC)c1OCCNCCO` as the compound, how does the cytotoxicity call read?
Answer: inactive

Question: With `Oc1c(I)cc(Cl)c2cccnc12` as the compound, how does the cytotoxicity call read?
Answer: active

Question: `C[C@@H]1CN([C@@H](C)CO)C(=O)CCCn2cc(nn2)CO[C@@H]1CN(C)C(=O)C1CC1` was tested. Which cytotoxicity call did it give?
Answer: inactive

Question: Which cytotoxicity call does the source give for `O=[N+]([O-])c1ccc(/C=C/CN(C/C=C/c2ccc([N+](=O)[O-])cc2)CCCCNS(=O)(=O)c2cccc3cnccc23)cc1` here?
Answer: inactive

Question: `COc1ccc(S(=O)(=O)Nc2cccc3c2O[C@@H](CN(C)S(=O)(=O)c2ccccc2)[C@H](C)CN([C@H](C)CO)C3=O)cc1` was tested. Which cytotoxicity call did it give?
Answer: inactive

Question: `C[C@@H]1CCCCO[C@H](CN(C)C(=O)NC2CCCCC2)[C@H](C)CN([C@H](C)CO)C(=O)c2cc(NS(=O)(=O)c3ccc(Cl)cc3)ccc2O1` was tested. Which cytotoxicity call did it give?
Answer: active

Question: Which cytotoxicity call does the source give for `COc1ccc(S(=O)(=O)N(C)C[C@@H]2Oc3ccc(NS(=O)(=O)c4ccccc4)cc3CC(=O)N([C@H](C)CO)C[C@@H]2C)cc1` here?
Answer: inactive

Question: `CC(C)(C)N1C[C@H](C(=O)O)CC1=O` was tested. Which cytotoxicity call did it give?
Answer: inactive

Question: How did the cytotoxicity call turn out when `COc1ccc(S(=O)(=O)Nc2ccc3c(c2)C(=O)N([C@H](C)CO)C[C@H](C)[C@H](CN(C)Cc2ccc(-c4ccccc4)cc2)O3)cc1` was run?
Answer: inactive

Question: How did the cytotoxicity call turn out when `C[C@@H]1CN([C@@H](C)CO)C(=O)c2cc(NC(=O)c3ccccc3)ccc2O[C@@H](C)CCCCO[C@H]1CN(C)Cc1ccc(C(F)(F)F)cc1` was run?
Answer: active

Question: With `Cc1cc(C(=O)Nc2cccc3c2O[C@@H](CN(C)C(=O)Nc2c(C)noc2C)[C@@H](C)CN([C@@H](C)CO)C3=O)n(C)n1` as the compound, how does the cytotoxicity call read?
Answer: inactive

Question: `C[C@@H]1CN([C@H](C)CO)C(=O)c2cc(NC(=O)Nc3ccc(C(F)(F)F)cc3)ccc2O[C@@H](C)CCCCO[C@H]1CN(C)Cc1ccc(Cl)c(Cl)c1` was tested. Which cytotoxicity call did it give?
Answer: inactive

Question: With `C[C@@H]1CCCCO[C@@H](CN(C)Cc2ccc(Cl)c(Cl)c2)[C@@H](C)CN([C@@H](C)CO)C(=O)c2cc(NS(=O)(=O)c3ccc(Cl)cc3)ccc2O1` as the compound, how does the cytotoxicity call read?
Answer: active

Question: For `Cc1ccc(S(=O)(=O)N(C)C[C@@H]2Oc3ccc(NS(C)(=O)=O)cc3CC(=O)N([C@@H](C)CO)C[C@H]2C)cc1`, which cytotoxicity call is on record?
Answer: inactive

Question: How did the cytotoxicity call turn out when `CNC[C@H](O)c1ccc(O)c(O)c1` was run?
Answer: inactive

Question: For `C[C@H]1CN([C@@H](C)CO)C(=O)Cc2cc(NS(=O)(=O)c3ccc(Cl)cc3)ccc2O[C@@H]1CN(C)Cc1ccc(Oc2ccccc2)cc1`, which cytotoxicity call is on record?
Answer: active

Question: `C[C@H](C(=O)O)N1CCCCC1` was tested. Which cytotoxicity call did it give?
Answer: inactive

Question: With `Cc1cc(=O)n(CNC(=O)c2ccco2)cn1` as the compound, how does the cytotoxicity call read?
Answer: inactive
